# Measured values published in ChEMBL document CHEMBL5308541, “MAIP: An Open-Source Tool to Enrich High-Throughput Screening Output and Identify Novel, Druglike Molecules with Antimalarial Activity” (ACS Med Chem Lett, 2023).
# The campaign covered roughly 150,000 compounds. About 540 (0.36%) showed an effect of 50% or more. Only a selection was taken, and strong results are over-represented in it overall.
# Test system: Plasmodium falciparum
# Assay: Primary screen in NF54 nanoGlo assay, in single point, at 2uM, 72h; a lower Z score goes with more inhibition
# Type: functional, Erythrocyte
# Settings: timepoint 72 hour
SMILES,% Inhibition [%],Z score
CN1CCC(N(Cc2ccccc2)C(=O)c2cc3cnccc3[nH]2)CC1,52,-7.83
O=C(NC1CNCCC1O)c1cc2c(Cl)cccc2[nH]1 (stereo not drawn),-3,0.71
O=C(NCC1CC1)c1cc2c(OCc3ccc(Cl)cc3)cccc2[nH]1,51,-9
Cc1cc(N2CCC(N(C)Cc3nc4ccc(F)cc4[nH]3)CC2)ncn1,-13,2.24
CCOc1ccc2nc(CN(CC)CC3CCN(C4CCN(C)CC4)CC3)ccc2c1,80,-13.89
c1ccc(CCC23CN(Cc4ccccn4)CC2CN(Cc2ccns2)C3)cc1 (stereo not drawn),86,-17.09
Cn1cc(CC(=O)N2CC3CN(Cc4ccns4)CC3(CO)C2)c2ccccc21 (stereo not drawn),-3,0.46
C[C@@H](c1cc2ccccc2o1)N(C)CCC(=O)N1CCN(c2ccc(F)cc2)CC1,-2,0.48
O=C(c1ccnc2ccccc12)N1CCN(C2CCOCC2)CC1,-6,0.98
O=C1CN(C(=O)c2ccnc3ccccc23)CCN1Cc1ccccc1F,68,-13.41
CN(CC(=O)N[C@H]1CCCN(c2cnccn2)C1)C1CCNCC1,-7,1.05
Cc1noc(-c2ccnc(NC[C@H]3CCN(CC(F)(F)F)C3)c2)n1,2,-0.25
Cc1noc(-c2ccnc(NCCc3coc(-c4ccccc4)n3)c2)n1,0,-0.05
Cc1noc(-c2ccnc(NC[C@@H](c3ccccn3)N3CCOCC3)c2)n1,95,-18.79
CC(C)N1CCN(c2cccc(Nc3ncccn3)c2)CC1,5,-1.03
Cc1cccc(Nc2ccnc(Nc3ccc(N4CCN(C)CC4)cc3)n2)c1,89,-13.46
c1cc(Nc2ccnc(C3CC3)n2)cc(N2CCCCCC2)c1,-1,0.19
Cc1cnccc1NCCNCc1cccc(OCCCCN2CCOCC2)c1,95,-20.36
Cc1cnccc1NCCNc1ncc(F)c(N2CCCC2)n1,25,-3.87
CCN(CCN1CCCCCC1)C(=O)NCCNc1ccncc1C,-11,2.32
Cc1cnccc1NCCNCc1cnc(N2CCCCC2)nc1,57,-12.25

SMILES,% Inhibition [%],Z score
CN(CCCNc1nccc2ncncc12)CC(F)(F)F,-2,0.32
Cc1cccc(-c2cccc(N3CCC(NCc4cc(C)[nH]n4)CC3)c2)c1,-7,1.27
Cc1ccccc1-c1cccc(N2CCC(NCC3CCNCC3)CC2)c1,98,-19.56
Cc1cccc(-c2cccc(N3CCC(NC[C@H]4CCC(=O)N4)CC3)c2)c1,1,-0.25
CCc1ccc2ncnc(NCCCN3CCN(CCO)CC3)c2c1,65,-12.99
NC(=O)C1CCN(CCCNc2ncnc3ccccc23)CC1,14,-2.8
Cc1cccc2c(NCCCCN3CCN(CCO)CC3)ncnc12,-12,1.79
Cc1ccc(-c2cccc3c(C(=O)NCCCN4CCC(N5CCCCC5)CC4)cc(C)nc23)cc1,98,-16.9
Cc1cc(O)c2cccc(-c3cccc(C(=O)NCCCN4CCCC4)c3)c2n1,-1,0.22
Cc1cnccc1NCCNC1CCN(C(=O)[C@@H]2CCCO2)CC1,-9,1.97
Cn1cncc1[C@@H]1CNC[C@H]1CNC(=O)c1ccccc1NC1CCCCC1,75,-14.83
COC(CN(Cc1nc(N)nc(Nc2ccc(C)cc2)n1)Cc1nc(N)nc(Nc2ccc(C)cc2)n1)OC,85,-18.33
CN(C)CCn1ncc(C(=O)NC2CCN(CC3CCCC3)CC2)c1-c1ccccc1,0,0.06
CCOc1cc(C(=O)NC2CCN(CC3CCCC3)CC2)cc(-c2ccccc2)c1OC,71,-12.46
Cc1ccc2cc(CNC[C@H]3CCN(C4CC4)C3)ccc2n1,0,0.09
CCc1ccc2nc(NC[C@H]3CCCN3C)cc(C)c2c1,-2,0.32
Cc1ccc2nc(NC[C@H]3CCN(C4CC4)C3)cc(C)c2c1,55,-8.34
COc1ccnc(NCCCc2nc(-c3ccncc3)cs2)n1,69,-13.68
Nc1nnc(CCCNc2nccc(-c3ccncc3)n2)s1,-9,1.91
c1ccc2c(Nc3ccc4[nH]cnc4c3)c3ccccc3nc2c1,98,-19.44
Clc1cc(Nc2c3ccccc3nc3ccccc23)ccc1Oc1ccc2ccccc2c1Cl,-10,1.68

SMILES,% Inhibition [%],Z score
CC(C)Nc1cc(-c2cc(OC(F)(F)F)ccc2O)ncn1,1,-0.31
Oc1ccc(OC(F)(F)F)cc1-c1ccc2nccn2n1,86,-17.13
c1cc(-c2noc(C34CCCN(CCC3)C4)n2)cc(-n2ccnc2)c1,9,-1.87
c1ccc(CNc2ccc(-c3noc(C45CCCN(CCC4)C5)n3)cn2)cc1,81,-17.51
c1ccc(-c2nc3c(c(NCCNc4ncccn4)n2)CCC3)nc1,41,-7.15
Cc1cc(F)ccc1CNc1ccc(N2CCN(C)CC2)nc1,3,-0.45
OC1(Cn2ccnc2)CCN(Cc2ccnc3ccccc23)CC1,-5,0.98
Cc1c(CN2CCC(O)(Cn3ccnc3)CC2)[nH]c2c(Cl)cccc12,95,-16.38
CCn1cc(-c2cccc(C(=O)N[C@@H](C)CN3CCc4ccccc4C3)c2)cn1,53,-10.47
CNC(=O)c1ccc(C(=O)Nc2nc(C3(C)CC3)ns2)cn1,23,-4.92
CCCC(=O)NC1COCC1Cc1ccncc1 (stereo not drawn),82,-16.24
Cc1cc(C)c(C)c(S(=O)(=O)NC2COCC2Cc2ccncc2)c1C (stereo not drawn),0,-0.02
COCCC(=O)NC1COCC1Cc1ccnc2ccccc12 (stereo not drawn),1,-0.24
CNc1nc(N2CCN(CC(=O)NC3CCCCC3)CC2)nc2ccccc12,80,-14.07
Cc1nc(N2CCN(CC(=O)NC3CCCCC3)CC2)c2cc[nH]c2n1,-11,2.32
CCN1CCC[C@@H]1CN(CCN(C)C)C(=O)c1ccc(-c2cncnc2)cc1F,2,-0.24
N[C@H]1CC[C@@H](NC2CCN(c3ccc(F)c(F)c3)CC2)CC1,53,-9.21
Fc1ccc(N2CCC(N[C@@H]3COC4(CCNCC4)C3)CC2)cc1F,23,-4.05
CCc1ccc(Nc2nc(C(=O)NCCc3c[nH]cn3)nc3ccccc23)cc1,7,-1.15
COc1ccc(-c2cncc(C(=O)NCC3CCN(CCN(C)C)CC3)c2)cc1,94,-16.22
COCCN1CCC(CN(C)C(=O)c2ccc(-c3cncc(N)c3)cc2)CC1,2,-0.4

SMILES,% Inhibition [%],Z score
Cc1cc(O)c(Cl)cc1-c1ccc2ncnc(N)c2c1,-5,0.82
Cn1ccc2c(-c3cccc4c(N)ccnc34)ccnc21,6,-1.24
Cc1cc(O)c(Cl)cc1-c1ncnc2[nH]ccc12,1,-0.29
Cc1cc(O)c(Cl)cc1-c1cccc2c(N)ccnc12,82,-14.53
Cc1cc(O)c(Cl)cc1-c1ccc2nccc(N)c2c1,91,-15.94
OC[C@H](CNCc1cc2ccc(F)cc2[nH]1)c1ccccc1Cl,41,-6.28
O[C@@H](CNCc1cc2cc(Cl)c(Cl)cc2[nH]1)c1ccc(F)cc1,76,-13.27
CC(CNc1nc(NCC(C)N2CCOCC2)c2cc(Cl)ccc2n1)N1CCOCC1 (stereo not drawn),78,-13.62
CN1CCN(CCOc2ccccc2CN(C)Cc2cc3cc(F)ccc3[nH]2)CC1,73,-14.51
CCN1CCN(CCOc2ccccc2CN(C)Cc2cccc3cnccc23)CC1,7,-1.54
COc1ccc(-c2ccnc(C3CCN(c4ccnc(C#N)n4)CC3)n2)cc1,-1,0.14
c1ccc(-c2ccnc(C3CCN(CC45CNCC4C5)CC3)n2)cc1 (stereo not drawn),89,-13.57
c1cc(N2CCOCC2)nc(C2CCN(CC34CNCC3C4)CC2)n1 (stereo not drawn),-8,1.26
O=C(NCc1cccc(-c2cccnc2)c1)N[C@H]1CCN(C2CCCCC2)C1,51,-7.77
C[C@H]1CN(C2CCOCC2)CCN1C(=O)NCc1cccc(-c2cccnc2)c1,-1,0.29
CC(C)c1ccc(-c2nc(CN3CCCCC3)cc(CN3CCCCC3)c2O)cc1,90,-15.77
Cc1ccc(Nc2ncc(-c3ccc(Cl)c(OC(F)(F)F)c3)cn2)cc1,-5,1
CN1CCCN(Cc2ccc(CNCc3cccc(O)c3)cc2)CC1,17,-3.36
CCN1CCN(c2ccc(CNCc3cccc(O)c3)cc2F)CC1,90,-19.29
Cc1nc2ccccc2c(O)c1CC[C@H](C)NC1CCNCC1,-3,0.51
CCCCN(C)C[C@@H](C)NC(=O)CCCN1CCN(c2ccccc2)CC1,-5,1.09
